# Measurements: PubChem BioAssay AID504462 (Sanford-Burnham Center for Chemical Genomics, 2011)
# The whole screen tested about 340,000 compounds, of which about 1,700 (0.5%) were called active. Rule as the data show it: active = inhibition above about 40%; inactive = the rest. Only a selection was taken, and actives are over-represented in it overall.
# Target: Cysteine protease ATG4B (Homo sapiens) (UniProt Q9Y4P1)
# Assay: ATG4B protease inhibitors, primary screen, biochemical, fluorescence, uHTS (AID 504462)
# Settings: ATG4B cleavage of LC3-PLA2, NBD-HPC fluorescence, 1 h; at 8.33 µM; active compounds read high
# Chain of Cysteine protease ATG4B (Homo sapiens) (Q9Y4P1 whole entry, looked up): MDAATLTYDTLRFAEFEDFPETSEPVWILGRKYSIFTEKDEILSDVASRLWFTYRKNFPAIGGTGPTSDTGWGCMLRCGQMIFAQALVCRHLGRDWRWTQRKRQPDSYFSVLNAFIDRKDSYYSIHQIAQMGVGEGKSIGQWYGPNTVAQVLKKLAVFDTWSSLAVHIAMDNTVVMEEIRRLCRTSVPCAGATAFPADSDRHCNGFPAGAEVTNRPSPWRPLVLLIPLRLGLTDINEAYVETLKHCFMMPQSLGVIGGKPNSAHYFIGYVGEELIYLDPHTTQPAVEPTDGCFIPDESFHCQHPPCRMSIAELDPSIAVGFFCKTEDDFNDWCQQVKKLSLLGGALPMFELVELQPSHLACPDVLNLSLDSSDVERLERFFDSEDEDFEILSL
row,Compound,inhibition
1,Cc1cccc(NC(=S)NCCc2ccc(Cl)cc2)c1C,48.4% (active)
2,CCN1CCN(c2c(Cl)cccc2NC(=O)c2ccc(Br)o2)CC1,56.4% (active)
3,CCN=C1S/C(=C\c2cc(Br)ccc2OCC(=O)OCC)C(=O)N1CC,-7.54% (inactive)
4,C#CCOCCOCCOCCNc1nc(N2CCN(C(=O)CCCCCCCCCCNC(=O)[C@H]([C@@H](C)CC)n3cc(CCCCN=C(N)N)nn3)CC2)nc(N2CCN(C(=O)CCCCCCCCCCNC(=O)[C@H](CO)n3cc(CCCSC)nn3)CC2)n1,41.9% (active)
5,O=C(Cn1cc(/C=N/NC(=O)c2cccc(C(F)(F)F)c2)c2ccccc21)Nc1ccc(F)cc1,5.83% (inactive)
6,CS(=O)(=O)C1=NN2C(=N)/C(=C\c3ccc(OCCOc4ccccc4)cc3)C(=O)N=C2S1,-1.7% (inactive)
7,COc1ccccc1Oc1ccc(N/C=C2/CCCC2=O)cc1,1.94% (inactive)
8,Cc1cccc(C)c1N1C(=O)CN(Cc2ccccc2)C1=S,82.4% (active)
9,O=C(CNC(=O)[C@@H]1Cc2ccccc2CN1)NC1CCCCC1,-3.14% (inactive)
10,COc1ccc2c(c1)CCc1c(C(=O)N3CCc4ccccc4C3)noc1-2,55.6% (active)
11,CCN1CCCC1CNC(=O)Cn1cnc2ccc(S(=O)(=O)N3CCC(C)CC3)cc2c1=O (stereo not given),-2.67% (inactive)
12,CC(=O)NC(NC(=S)Nc1c(C)n(C)n(-c2ccccc2)c1=O)C(Cl)(Cl)Cl (stereo not given),-9.32% (inactive)
13,CCc1cccc(C)c1N1C(=O)CN(Cc2ccccc2)C1=S,88.4% (active)
14,Cn1c(SCC(=O)N/N=C/c2ccc(O)c(O)c2)nc2ccccc21,-12.3% (inactive)
15,C[C@@H]1ON(C)[C@H]2C[C@H]3c4cc(N5CCN(C)CC5)ccc4CCN3C(=O)[C@@H]12,-6.52% (inactive)
16,COCCCNC(=O)C1CCN(c2ccc(N3CCOCC3)nn2)CC1,-8.6% (inactive)
17,Cc1ccc(CNC(=O)CCN2C(=O)[C@@H]3Cc4ccccc4CN3C2=O)cc1,2.31% (inactive)
18,O=C(c1cccs1)N1CCN(Cc2ccc3c(c2)OCO3)CC1,-7.13% (inactive)
19,CC1(C)CC(=O)C=C(NCCCN2CCCC2=O)C1,2.66% (inactive)
20,O=C(CCN1CCN(c2ccccc2)CC1)NNC(=S)Nc1ccccc1,-1.44% (inactive)
21,O=C(Nc1cccc(F)c1)NC1CCCCCCC1,14.1% (inactive)
22,O=C(Nc1ccccc1Cl)N1CCN(c2ccc3nncn3n2)CC1,-9.87% (inactive)
23,COc1ccc(Br)cc1C(=O)Nc1cccc(C)c1C,7.75% (inactive)

row,Compound,inhibition
1,CC1(OC(=O)C2CCCC2)C(=O)C=C2C=C(c3ccc(C#N)cc3)OC=C2C1=O (stereo not given),45.7% (active)
2,Cc1ccc(-c2csc(-c3c[nH]c4ccccc34)n2)cc1,4.81% (inactive)
3,CC(C)(C)Cc1nnc(NC(=O)c2cc(-c3ccccc3)nc3ccccc23)s1,10.4% (inactive)
4,CN(C(=O)c1cccc(NC(=O)Cc2ccc(NC(=O)C3CCN(C(=O)C4CCCCC4)CC3)cc2)c1)C1CCC1,-6.18% (inactive)
5,COc1ccc(OCCNC(=O)c2cc(C3CC3)nc3c2cnn3C(C)C)cc1,-0.45% (inactive)
6,CC1CCN(Cc2nc3c(c(=O)n(C)c(=O)n3C)n2CCc2ccccc2)CC1,-1.37% (inactive)
7,CCOc1ccc(-n2c(SCC(=O)OC)nc3sc4c(c3c2=O)CCN(C)C4)cc1,5.88% (inactive)
8,CCN(CC)S(=O)(=O)c1ccc2c3c(cccc13)C(=O)S2,-12.5% (inactive)
9,CCc1ccc(-n2c(SCc3cc(=O)n4cc(Br)ccc4n3)nc3[nH]ncc3c2=O)cc1,-11.3% (inactive)
10,O=C(O)C(c1ccccc1)N1C(=O)/C(=C\c2ccc(-c3cccc(Cl)c3)o2)SC1=S (stereo not given),59.4% (active)
11,CCC(C)c1ccc(NC(=S)NCc2ccccn2)cc1 (stereo not given),2.58% (inactive)
12,CC1(C)C/C(=N/Nc2ccc([N+](=O)[O-])cc2[N+](=O)[O-])C(C)(C)O1,0.43% (inactive)
13,Cc1ccccc1-n1c(C)cc(/C=C2\NC(=O)NC2=O)c1C,-2.07% (inactive)
14,S=C(NCc1ccco1)NCc1ccccc1Cl,13.4% (inactive)
15,COc1ccc(NS(=O)(=O)c2cc(NC(=O)COc3ccccc3F)ccc2OC)cc1,-14.9% (inactive)
16,CSCCC(NS(=O)(=O)c1ccc2c(c1)oc(=O)n2C)C(=O)NCc1ccccc1 (stereo not given),-9.32% (inactive)
17,Nc1nc(SCC(=O)NCCN2CCOCC2)nc2sc3c(c12)CCC3,-9.91% (inactive)
18,COc1ccc(NC(=O)C(CC(C)C)NS(=O)(=O)c2ccc3c(c2)CCN3C(C)=O)cc1OC (stereo not given),-5.12% (inactive)
19,O=C(c1ccc(CSc2ccccc2)cc1)N1CCCCCC1,15.3% (inactive)
20,O=c1cc(CO)oc(C(Nc2cccc([N+](=O)[O-])c2)c2ccccn2)c1O (stereo not given),-12.1% (inactive)
21,NC(=O)CSc1nnc(NC(=O)c2ccc3ccccc3c2)s1,5.71% (inactive)
22,COc1ccccc1S(=O)(=O)c1c(C)cc(C)[nH]c1=O,-5.56% (inactive)
23,Cn1nc(C(C)(C)C)c(NC(=O)c2sccc2Cl)c1C(C)(C)C,8.72% (inactive)

row,Compound,inhibition
1,CN(Cc1c(F)cccc1Cl)S(=O)(=O)c1cccs1,49.8% (active)
2,O=C(CN(C(=O)c1csnn1)c1cccc(Cl)c1)NC1CCCC1,5.82% (inactive)
3,O=C(Nc1nnc(SCc2ccccc2Cl)s1)c1cccc([N+](=O)[O-])c1,71.7% (active)
4,CN(c1ccccc1)S(=O)(=O)c1cccc(NC(=O)Cc2ccc(Cl)cc2)c1,-14.9% (inactive)
5,CC1=CC2=NC(=O)/C(=C/c3coc4ccccc4c3=O)C(=N)N2O1,-5.2% (inactive)
6,CC1CN(Cc2ccccc2)C(=S)NC1=O (stereo not given),-11% (inactive)
7,COc1ccc(-c2[nH]nc3c2C(c2ccncc2)C(C#N)=C(N)O3)cc1 (stereo not given),-11% (inactive)
8,CCc1ccc2c(c1)C(c1ccc([N+](=O)[O-])cc1)=NNC(c1ccccc1)=N2,61% (active)
9,COc1ccc(C)cc1NC(=O)CSc1nnc2ccc(-c3ccccn3)nn12,-1.16% (inactive)
10,O=C(c1ccncc1)N1CCN(S(=O)(=O)c2cccc([N+](=O)[O-])c2)CC1,-1.28% (inactive)
11,CC(C)(C)OC(=O)NCCCCCC(=O)N/N=C/c1coc2ccccc2c1=O,14.7% (inactive)
12,CCN1CCN(C(=O)c2ccc(CN(c3ccc(C)c(C)c3)S(C)(=O)=O)cc2)CC1,-3.29% (inactive)
13,COC(=O)c1c(NC(=O)c2c(Cl)cnn2C)sc(C)c1C,-7.14% (inactive)
14,O=C(CSc1nnc(-c2cccs2)n1Cc1ccccc1)N1CCc2ccccc2C1,31.5% (inactive)
15,COc1cccc(/C=N/Nc2ccc(S(=O)(=O)Nc3ccccc3C(=O)O)cc2[N+](=O)[O-])c1O,42.3% (active)
16,O=C(O)CCn1c(SCc2cc(=O)n3ccccc3n2)nc2ccsc2c1=O,-6.86% (inactive)
17,CSC1=NCCN1C(=O)Cc1cccc2ccccc12,-4.14% (inactive)
18,COC(=O)Cc1c(-c2[nH]c3ccccc3c2CC(=O)OC)[nH]c2ccccc12,5.62% (inactive)
19,O=C(Nc1nnc(SCc2c(Cl)cccc2Cl)s1)c1cccc([N+](=O)[O-])c1,7.45% (inactive)
20,Cc1ccccc1OCc1nnc(SCC(=O)N2c3ccccc3Sc3ccc(Cl)cc32)o1,-8.7% (inactive)
21,CCc1nn(-c2cc(Oc3cccc4ccccc34)nc(-c3ccccc3)n2)c(N)c1C#N,-7.41% (inactive)
22,CCNC(=O)c1ccc(OCC(=O)Nc2ccc(F)cc2)c(OC)c1,2.31% (inactive)
23,Cc1c(Cl)cccc1NC(=O)NCCCN1CCCC1=O,2.74% (inactive)

row,Compound,inhibition
1,COC(=O)c1c(NC(=O)CN(c2ccc(C)c(C)c2)S(C)(=O)=O)sc2c1CCCC2,-3.55% (inactive)
2,CC1(C)Cc2cccc(OCC(=O)Nc3nccs3)c2O1,-9.2% (inactive)
3,O=C(c1ccco1)N1CCN(CC(=O)N(C2CCCCC2)C2CCS(=O)(=O)C2)CC1 (stereo not given),0.94% (inactive)
4,CCC1OC(c2ccc([N+](=O)[O-])cc2)=Nc2ccccc21 (stereo not given),-2.62% (inactive)
5,Cc1ccc(CNC(=O)c2ccccc2CCc2ccccc2)cc1,46.1% (active)
6,Cc1ccccc1N1CCN(C2CCCN(C(=O)c3ocnc3C)C2)CC1 (stereo not given),4.49% (inactive)
7,C=CCN1C=C2C(=O)C(C)(OC(=O)CCc3ccccc3)C(=O)C=C2C=C1c1ccc(C#N)cc1 (stereo not given),-3.06% (inactive)
8,O=C(Nc1ccn(CCCNCc2ccc3[nH]ccc3c2)c(=O)n1)OCc1ccccc1,-8.68% (inactive)
9,CN(CC(=O)NCc1ccc(Cl)cc1)S(=O)(=O)c1cccs1,-5.56% (inactive)
10,C#CCOCCOCCOCCNc1nc(N2CCN(C(=O)Cn3cc(CCO)nn3)CC2)nc(N2CCN(C(=O)Cn3cc(CCCN=C(N)N)nn3)CC2)n1,-2.83% (inactive)
11,O=C1c2ccccc2C(=O)N1CCCc1nc(-c2ccccc2)no1,3.08% (inactive)
12,Fc1ccc2[nH]c3c(N4CCN(Cc5ccc6c(c5)OCO6)CC4)ncnc3c2c1,48.4% (active)
13,COc1cc(/C=C/C(=O)O)cc(S(=O)(=O)Nc2ccccc2SC)c1OC,-3.57% (inactive)
14,S=C(NCCc1ccccc1)NCC1CCCO1 (stereo not given),-7.53% (inactive)
15,COc1ccc(/C=N/n2nnnc2N)cc1OC,4.77% (inactive)
16,Oc1c(Cl)cc(Cl)c(Cl)c1Cc1c(O)c(Cl)cc(Cl)c1Cl,87.4% (active)
17,Cc1cccc(N2O[C@H]3C=CC2CCCC3)n1,-2.38% (inactive)
18,COc1ccc(C)cc1S(=O)(=O)N(CC(=O)Nc1cccc([N+](=O)[O-])c1)c1ccc(C)cc1,88.8% (active)
19,COC(=O)c1ccc(CNC(=O)Cn2cc(C)c(=O)[nH]c2=O)cc1,-5.77% (inactive)
20,CCOC(=O)C(C)Sc1nc2ccccc2c(=O)n1CC1CCCCC1 (stereo not given),41.4% (active)
21,Cc1ccc(CSc2nc(-c3ccccc3)c(C#N)c(=O)[nH]2)cc1,49.2% (active)
